For experiment [1], the system named is Human papillomavirus type 1a protein E7 (residues 44-93). Nature of the experiment: HPV1a E7 fragment binders on microarrays, primary screen, biochemical, small-molecule microarray, residues 44-93, 635 nm fluorescence (AID 1108).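 Further: E7 fragment applied at 1 µg/mL in TBST for 1 h at 4 C; score combines spot fluorescence with its signal to noise ratio.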 As to conditions: small-molecule microarray binding, fluorescence 635 nm; higher = more signal.
A short description of experiment [2]: modulators of HCV replicon luciferase signal, primary screen, HCV replication inhibitor project, Huh7 cells, luciferase reporter (AID 1109).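 Further: huh7 hepatoma cells harbouring a luciferase neomycin HCV replicon reporter; luciferase luminescence as measure of HCV replicon replication; test concentration not given here.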 As to conditions: 48 h, higher = more signal.
Experiment [3] has as its target Left-right determination factor 2 (Homo sapiens) (UniProt O00292). Nature of the experiment: LEFTY2 binders on small-molecule microarrays, primary screen, biochemical, small-molecule microarray, 635 nm fluorescence scan (AID 1110). Conditions: LEFTY2 binding, higher = more signal.
The target of experiment [4] is Calmodulin-1 (Homo sapiens) (UniProt P0DP23). In words: CALM1 binders on microarrays, EGTA buffer, profiling panel, biochemical, small-molecule microarray, Cy5-labelled CALM1 (AID 1111).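 Further: labelled calmodulin applied in Tris saline Tween buffer holding calcium plus EGTA and DTT.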 As to conditions: Cy5-CALM1 binding fluorescence, higher = more signal.
Experiment [5] shares this target. In words: calcium-bound CALM1 binders on microarrays, profiling panel, artefact control for SMM control-protein annotation, biochemical, small-molecule microarray, Cy5-labelled CALM1, plus calcium (AID 1112).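 Further: score merges spot fluorescence with signal to noise from triplicate slides.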 Conditions: Cy5-CALM1 binding fluorescence, higher = more signal.
Experiment [6] is described as follows: small-molecule microarray binders of probe aWnt5a, primary screen, biochemical, biotinylated probe, 635/667 nm fluorescence (AID 1113).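 Further: score merges 667 nm fluorescence intensity with signal-to-noise per printed feature.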 Conditions: higher = more signal.
Experiment [7] can be described thus: small-molecule microarray binders of probe aShh, primary screen, biochemical, biotinylated probe, 635/667 nm fluorescence (AID 1114).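 Further: probe is biotin-labelled aShh protein from a stem cell growth factor screen; measures binding of labelled protein to compounds printed on the slide; score merges feature fluorescence at 667 nm with signal-to-noise.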 Conditions: higher = more signal.
Experiment [8] can be described thus: small-molecule microarray binders of probe aNog, primary screen, biochemical, biotinylated probe, 635/667 nm fluorescence (AID 1115).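 Further: probe is biotinylated aNog protein used at 0.15 µg/mL for 1 h at 4 C; z-score combines 667 nm fluorescence of each spot with its signal to noise.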 As to conditions: higher = more signal.
In experiment [9] the target is Torsin-1A-interacting protein 1 (Homo sapiens) (UniProt Q5JTV8). Nature of the experiment: LAP1 binders from COS7 cell lysate, primary screen, small-molecule microarray, 635/667 nm fluorescence (AID 1116). As to conditions: COS7-hLAP1 lysate binding, 635 nm fluorescence, higher = more signal.
Experiment [10] deals with Alpha-bungarotoxin (Bungarus multicinctus) (UniProt P60615). In words: alpha-bungarotoxin binders on microarray, profiling panel, artefact control for SMM control protein annotation, biochemical, small-molecule microarray, Alexa647 label, 635/667 nm fluorescence (AID 1117). Conditions: alpha-BTX-A647 binding fluorescence, higher = more signal.
The target in the next experiment is Albumin (Bos taurus) (UniProt P02769). Nature of the experiment: bovine serum albumin binders on microarray, profiling panel, artefact control for SMM control protein annotation, biochemical, small-molecule microarray, Alexa647 label, 635/667 nm fluorescence (AID 1118).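 Further: score merges 667 nm emission intensity and signal-to-noise per printed compound spot.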 As to conditions: BSA-A647 binding, fluorescence 635 nm, higher = more signal.
Experiment [11] is described as follows: small-molecule microarray binders of probe aXIP, primary screen, biochemical, NeuroSMM set, 635/667 nm fluorescence (AID 1119).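 Further: probe is the protein aXip251-270 applied at 1 µg/mL to compound-printed slides; binding of probe to printed compounds measured as 667 nm fluorescence plus signal to noise.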 Conditions: higher = more signal, called active from +8 up or from −8 down.
Experiment [12] in a line: small-molecule binders of probe aNOTCH3, primary screen, biochemical, small-molecule microarray, 635/667 nm fluorescence (AID 1120).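 Further: probe is a biotin-tagged antibody raised against NOTCH3 rather than NOTCH3 protein; score merges spot fluorescence near 667 nm with spot signal to noise.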 Conditions: higher = more signal.
Experiment [13] can be described thus: small-molecule binders of probe aNOTCH2, primary screen, biochemical, small-molecule microarray, 635/667 nm fluorescence (AID 1121).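 Further: score merges feature fluorescence read at 667 nm with its signal to noise.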 As to conditions: higher = more signal.
Experiment [14] deals with Carbonic anhydrase 2 (Homo sapiens) (UniProt P00918). Nature of the experiment: CAII small-molecule binders, profiling panel, biochemical, small-molecule microarray, Alexa647-labelled CAII (AID 1122). Conditions: CAII-A647 binding fluorescence, higher = more signal.
A short description of experiment [15]: COS7 lysate on small-molecule microarray, probe aHis, 635 nm (AID 1123).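 Further: z-score combines 667nm fluorescence intensity with signal-to-noise per printed compound spot.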 As to conditions: COS7 cell lysate, fluorescence, higher = more signal.
A short description of experiment [16]: compound binding in COS7 lysate, probe aLAP1, primary screen, cell lysate, small-molecule microarray (AID 1124).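 Further: lysate comes from COS7 cells expressing LAP1 and is applied at 0.3 µg/mL; score merges spot fluorescence near 667 nm with signal-to-noise over triplicate slides.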 Conditions: probe aLAP1, fluorescence, higher = more signal.
For the next experiment, the system named is Sam68 (KHDRBS1). Nature of the experiment: Sam68 small-molecule binders, primary screen, biochemical, small-molecule microarray, 635 nm fluorescence (AID 1125).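 Further: score merges 667 nm channel intensity with signal to noise over triplicate slides.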 Conditions: small-molecule microarray binding, higher = more signal.
In experiment [17] the test system is Chordin-like protein 2 (CHRDL2). Nature of the experiment: CHRDL2 small-molecule binders, primary screen, biochemical, small-molecule microarray, 635 nm fluorescence (AID 1126).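 Further: printed compound slides probed with Chrdl2 protein at 4 µg/mL for 1 h at 4 C; score merges 667 nm emission intensity with signal to noise over three replicate slides.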 Conditions: small-molecule microarray binding, fluorescence 635 nm; higher = more signal.
For experiment [18], the target named is Concanavalin-A (Canavalia ensiformis) (UniProt P02866). In words: ConA small-molecule binders, primary screen, artefact control for SMM control protein annotation, biochemical, small-molecule microarray, Alexa647 label, 635 nm (AID 1127).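 Further: z combines 667 nm emission intensity with signal-to-noise across three replicate slides.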 As to conditions: ConA-A647 binding fluorescence, higher = more signal.

The source made the active and inactive calls.

Left-right determination factor 2 (Homo sapiens), sequence (O00292 whole entry, looked up): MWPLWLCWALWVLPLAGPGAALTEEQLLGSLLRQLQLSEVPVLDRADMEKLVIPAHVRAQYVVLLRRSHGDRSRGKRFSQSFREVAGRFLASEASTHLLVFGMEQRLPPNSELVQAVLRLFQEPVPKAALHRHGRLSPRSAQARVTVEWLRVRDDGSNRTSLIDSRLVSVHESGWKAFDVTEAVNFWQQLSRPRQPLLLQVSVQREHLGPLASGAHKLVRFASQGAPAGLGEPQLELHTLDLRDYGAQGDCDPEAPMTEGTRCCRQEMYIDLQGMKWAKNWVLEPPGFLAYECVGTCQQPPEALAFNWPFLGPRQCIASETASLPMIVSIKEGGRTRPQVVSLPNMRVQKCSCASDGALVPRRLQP
Alpha-bungarotoxin (Bungarus multicinctus), sequence (P60615 whole entry, looked up): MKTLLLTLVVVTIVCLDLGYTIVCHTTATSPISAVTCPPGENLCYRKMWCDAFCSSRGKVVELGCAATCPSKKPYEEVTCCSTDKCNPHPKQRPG
Albumin (Bos taurus), sequence (P02769 whole entry, looked up): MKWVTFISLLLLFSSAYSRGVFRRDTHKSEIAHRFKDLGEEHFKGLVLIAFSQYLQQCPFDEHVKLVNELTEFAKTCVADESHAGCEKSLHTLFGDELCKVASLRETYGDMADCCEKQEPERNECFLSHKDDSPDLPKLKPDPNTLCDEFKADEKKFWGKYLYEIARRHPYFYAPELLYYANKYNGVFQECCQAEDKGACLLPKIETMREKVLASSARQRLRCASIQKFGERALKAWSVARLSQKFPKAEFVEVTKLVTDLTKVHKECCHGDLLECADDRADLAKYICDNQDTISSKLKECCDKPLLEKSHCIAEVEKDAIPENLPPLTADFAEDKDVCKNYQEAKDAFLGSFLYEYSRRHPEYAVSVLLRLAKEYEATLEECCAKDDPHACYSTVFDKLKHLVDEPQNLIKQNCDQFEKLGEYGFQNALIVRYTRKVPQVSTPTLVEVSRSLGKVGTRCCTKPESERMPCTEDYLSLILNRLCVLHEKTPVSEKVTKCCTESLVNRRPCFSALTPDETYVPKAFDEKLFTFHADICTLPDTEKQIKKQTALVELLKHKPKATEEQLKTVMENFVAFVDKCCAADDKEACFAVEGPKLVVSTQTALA
Concanavalin-A (Canavalia ensiformis), sequence (P02866 whole entry, looked up): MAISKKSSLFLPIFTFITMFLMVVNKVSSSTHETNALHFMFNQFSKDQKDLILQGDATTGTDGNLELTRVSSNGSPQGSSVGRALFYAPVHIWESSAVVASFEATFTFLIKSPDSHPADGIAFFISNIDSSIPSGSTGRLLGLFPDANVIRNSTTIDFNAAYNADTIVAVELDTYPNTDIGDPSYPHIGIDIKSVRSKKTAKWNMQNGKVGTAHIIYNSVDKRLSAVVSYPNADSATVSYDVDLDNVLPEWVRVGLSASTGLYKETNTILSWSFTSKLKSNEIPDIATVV
Torsin-1A-interacting protein 1 (Homo sapiens), sequence (Q5JTV8 whole entry, looked up): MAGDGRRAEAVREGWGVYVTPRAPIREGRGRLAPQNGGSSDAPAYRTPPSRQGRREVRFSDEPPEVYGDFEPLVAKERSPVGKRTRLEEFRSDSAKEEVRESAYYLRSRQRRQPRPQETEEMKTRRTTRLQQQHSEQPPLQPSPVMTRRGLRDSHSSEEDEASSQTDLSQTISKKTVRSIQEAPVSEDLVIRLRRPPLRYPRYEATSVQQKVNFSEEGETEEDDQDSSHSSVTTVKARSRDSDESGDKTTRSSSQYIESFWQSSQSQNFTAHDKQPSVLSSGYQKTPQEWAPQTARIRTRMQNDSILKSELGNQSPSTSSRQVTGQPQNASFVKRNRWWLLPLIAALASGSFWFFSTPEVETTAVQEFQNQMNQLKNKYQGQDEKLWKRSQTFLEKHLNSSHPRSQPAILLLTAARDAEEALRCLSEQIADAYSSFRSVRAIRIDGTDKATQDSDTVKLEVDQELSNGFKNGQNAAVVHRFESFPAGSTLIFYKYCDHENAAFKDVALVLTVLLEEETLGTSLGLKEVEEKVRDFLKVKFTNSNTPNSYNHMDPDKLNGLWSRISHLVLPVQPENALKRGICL

For the compound `COc1ccc([Si](C)(C)[C@@H]2[C@@H](CC(=O)N(CCO)Cc3ccccc3)O[C@]3(C(=O)N(C)c4c(Br)cc(C)cc43)[C@H]2C)cc1`, the composite z-score was 1.26 in experiment [1]; 0.661 in experiment [3]; -0.87 in experiment [4]; -1.13 in [5]; 0.168 in [6]; -0.399 in [7]. In addition, the composite z-score in [8] is -0.406; in [9] it was 0.13; in experiment [10] it was 0.0978; with Albumin (Bos taurus), 0.597; in [12], -0.0918; in experiment [13], -0.124. Moreover, the composite z-score in experiment [14] was 0.154; in experiment [15] it was 0.741; in [16], 0.231; in the experiment with Sam68 (KHDRBS1), 0.649; in [17], 1.4; in [18], -0.126. In addition, the z-score in [2] is -4.3. In addition, in experiment [11], the composite Z-score was 0.0128 (inactive).

Take `C=CCN1C(=O)[C@@]2(O[C@@H](CCO)[C@H]([Si](C)(C)c3ccc(OC)cc3)[C@H]2C)c2cc(NC(=O)[C@H](C)O)ccc21`: the composite z-score in experiment [1] is 1.37; in experiment [3], 0.256; in experiment [4] it was 0.929; in experiment [5] it was -0.377; in experiment [6], 0.0279; in [7], 0.0639. Also, the composite z-score is -0.21 in experiment [8]; 1.2 in experiment [9]; 0.175 in experiment [10]; 0.489 with Albumin (Bos taurus); -0.0343 in experiment [12]; -0.126 in experiment [13]. Moreover, the composite z-score was 0.63 in experiment [14]; 1.68 in experiment [15]; 0.231 in [16]; 1.31 with Sam68 (KHDRBS1); -0.0585 in experiment [17]; 0.584 in experiment [18]. This compound registered a z-score in [2] of -3.03. Also, in [11], the composite Z-score is 0.0001 (inactive).

For the compound `CN(C)C(=O)[C@@]1(Cc2ccccc2N=[N+]=[N-])N=C(c2ccc(OCCCO)cc2)O[C@H]1c1ccccc1N=[N+]=[N-]`, the composite z-score was 1.41 in experiment [1]; -0.121 in experiment [3]; 1.43 in experiment [4]; 0.859 in experiment [5]; -0.0403 in [6]; 0.108 in experiment [7]. Further, the composite z-score came out at 0.566 in experiment [8]; 1.29 in experiment [9]; 1.6 in [10]; 0.89 with Albumin (Bos taurus); 0.277 in experiment [12]; 0.083 in experiment [13]. Also, the composite z-score in [14] was 0.565; in experiment [15], 1.65; in experiment [16] it was 0.372; with Sam68 (KHDRBS1), 1.33; in [17] it was 0.325; in [18], 0.819. This compound also had a z-score in experiment [2] of -2.28. The composite Z-score in [11] was 0.167 (inactive).

Turning to `C=C[C@@H](O)[C@H]1CC(c2ccccc2)=NO1`, the composite z-score in experiment [1] is -0.893; in experiment [3], 0.277; in experiment [4], -0.358; in experiment [5], -0.711; in experiment [6] it was -0.208; in [7], 0.167. The composite z-score in [8] was -0.0524; in [9] it was 0.0222; in experiment [10], -0.0532; with Albumin (Bos taurus), -0.596; in [12], -0.1; in experiment [13], -0.084. Also, the composite z-score in experiment [14] was -0.0997; in experiment [15], -0.322; in experiment [16] it was -0.156; with Sam68 (KHDRBS1), -0.542; in [17] it was 0.647; in experiment [18], 0.334. In experiment [2], this compound registered a z-score of 0.479. The composite Z-score in [11] was 0.303 (inactive).

On to `COC(=O)C(CC#Cc1ccc2c(c1)[C@]1(C(=O)N2)[C@H](c2ccccc2OCCO)N2[C@H](c3ccccc3)[C@H](c3ccccc3)OC(=O)[C@H]2[C@@H]1C(=O)Nc1nc2ccccc2s1)C(=O)OC`, for which the composite z-score in experiment [1] was 1.41; in experiment [3], 0.397; in experiment [4], 0.973; in [5], -0.196; in experiment [6], -0.0239; in experiment [7] it was 0.233. The composite z-score in experiment [8] was -0.466; in [9], 0.874; in experiment [10], 1.5; in the experiment with Albumin (Bos taurus), 0.67; in experiment [12], 0.106; in [13] it was -0.0928. The composite z-score in experiment [14] worked out at 0.226; in [15], 1.9; in [16], 0.379; in the experiment on Sam68 (KHDRBS1), 1.31; in experiment [17], 0.19; in experiment [18], 1.15. In experiment [2], the z-score was -2.02. In [11], the composite Z-score was -0.364 (inactive).

Values taken from PubChem BioAssay.
